# Laboratory results taken from the supplement of paper PMC7411054.
# Structures can show the parent of a compound that is named as a salt.
# Tested on: A549-ACTB-RAB5A
# Experiment: phenotypically active (imaging signature differs from DMSO and reproducible) at any of 0.3-9 uM (binary (1 = active, 0 = inactive)); higher = active
# Settings: treatment time: 24 h
# Method in brief: (§1)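 Cells from fifteen gene-edited reporter lines (A549, HepG2 and WPMY1) were treated for 24 h at 0.3, 1, 3 or 9 µM and imaged live, four wells per condition. Features were normalised per well to solvent control wells. A condition deviated if ≥3 of 4 wells passed the 95th percentile of control Euclidean distances and was reproducible if its median replicate Pearson correlation beat the 95th percentile of non-replicates; phenotypic activity needed both.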
row,Compound,phenotypically active
1,O=P(O)(O)C(O)(Cc1cccnc1)P(=O)(O)O [risedronate],0 (inactive)
2,O=C(CCc1ccc(O)cc1)c1c(O)cc(O)cc1O[C@@H]1O[C@H](CO)[C@@H](O)[C@H](O)[C@H]1O [Phloridzin],0 (inactive)
3,CC(C)NCCCC1(C(N)=O)c2ccccc2-c2ccccc21 [indecainide],0 (inactive)
4,COc1c2occc2cc2ccc(=O)oc12 [methoxsalen],0 (inactive)
5,CC(=O)N[C@@H](CC(=O)O)C(=O)N[C@@H](CCC(=O)O)C(=O)O [Spaglumic acid],0 (inactive)
6,OCC(CO)N[C@H]1C[C@](O)(CO)[C@@H](O)[C@H](O)[C@H]1O [Voglibose],0 (inactive)
7,CCOc1ccccc1OCCN[C@H](C)Cc1ccc(OC)c(S(N)(=O)=O)c1 [tamsulosin],0 (inactive)
8,O=C1NC(=O)/C(=C\c2cccc(C(F)(F)F)c2)S1,0 (inactive)
9,NS(=O)(=O)c1cc(Cl)c(Cl)c(S(N)(=O)=O)c1 [diclofenamide],0 (inactive)
10,CN1CCN2c3ncccc3Cc3ccccc3C2C1 (stereo not drawn) [Mirtazapine],0 (inactive)
11,O=C1N(c2ccccc2)c2ccccc2C1(Cc1ccncc1)Cc1ccncc1 [linopirdine],0 (inactive)
12,C[C@H]1[C@H](C)CC[C@]2(C(=O)O)CC[C@]3(C)C(=CC[C@@H]4[C@@]5(C)CC[C@H](O)C(C)(C)[C@@H]5CC[C@]43C)[C@H]12 [Ursolic acid],0 (inactive)
13,CCOC(=O)[C@H](CCc1ccccc1)N[C@@H](C)C(=O)N1Cc2ccccc2C[C@H]1C(=O)O [quinapril],0 (inactive)
14,CC1(C)CCC(C)(C)c2cc(C3(c4ccc(C(=O)O)cc4)OCCO3)ccc21,0 (inactive)
15,CCCCCCCCCN1C[C@H](O)[C@@H](O)[C@H](O)[C@H]1CO [N-Nonyldeoxynojirimycin],0 (inactive)
16,CC(=O)O[C@H]1C[C@@H]2CC[C@@H]3[C@H](CC[C@@]4(C)[C@H]3C[C@H]([N+]3(C)CCCCC3)[C@@H]4OC(C)=O)[C@@]2(C)C[C@@H]1N1CCCCC1 [vecuronium],0 (inactive)
17,O=C(O)c1cc(/N=N/c2ccc(O)c(C(=O)O)c2)ccc1O [olsalazine],0 (inactive)
18,CCOC(=O)[C@H](CCc1ccccc1)N[C@H]1CCc2ccccc2N(CC(=O)O)C1=O [benazepril],0 (inactive)
19,O=C(c1ccccc1)c1ccc2n1CCC2C(=O)O (stereo not drawn) [ketorolac],0 (inactive)
20,CN1C(=O)CC[C@H]1c1cccnc1 [(-)-Cotinine],0 (inactive)

row,Compound,phenotypically active
1,CN1C(=O)OC(C)(C)C1=O [trimethadione],0 (inactive)
2,CCC(=C(CC)c1ccc(O)cc1)c1ccc(O)cc1 (stereo in doubt) [diethylstilbestrol],0 (inactive)
3,CCOc1cc(CC(=O)N[C@@H](CC(C)C)c2ccccc2N2CCCCC2)ccc1C(=O)O [repaglinide],0 (inactive)
4,O=C(Cn1ccnc1[N+](=O)[O-])NCc1ccccc1 [benznidazole],0 (inactive)
5,CCCc1nn(C)c2c(=O)[nH]c(-c3cc(S(=O)(=O)N4CCN(C)CC4)ccc3OCC)nc12 [Sildenafil citrate],0 (inactive)
6,CCN(CC)CC(=O)Nc1c(C)cccc1C [lidocaine],0 (inactive)
7,COc1ccc([C@@H]2Sc3ccccc3N(CCN(C)C)C(=O)[C@@H]2OC(C)=O)cc1 [diltiazem],0 (inactive)
8,COc1ccc(CCN(C)CCCN2CCc3cc(OC)c(OC)cc3CC2=O)cc1OC [zatebradine],0 (inactive)
9,CC(C)NCC(O)c1ccc(O)c(O)c1 (stereo not drawn) [Isoproterenol hydrochloride],0 (inactive)
10,O=C(O)c1ccc(O)c2ncccc12,0 (inactive)
11,NCCCC[C@H](N[C@@H](CCc1ccccc1)C(=O)O)C(=O)N1CCC[C@H]1C(=O)O [lisinopril],0 (inactive)
12,C#C[C@]1(O)CC[C@H]2[C@@H]3CCc4cc(OC5CCCC5)ccc4[C@H]3CC[C@@]21C [quinestrol],0 (inactive)
13,O=C(NCc1ccccn1)Nc1nnc(-c2ccco2)o1,0 (inactive)
14,O=C1c2ccccc2C(Cc2ccncc2)(Cc2ccncc2)c2ccccc21,0 (inactive)
15,CCOC(=O)C(C)(C)Oc1ccc(Cl)cc1 [Clofibrate],0 (inactive)
16,CC(C)(Sc1ccc(CCN(CCCCC2CCCCC2)C(=O)NC2CCCCC2)cc1)C(=O)O,0 (inactive)
17,O=c1[nH]cnc2c1ncn2[C@H]1CC[C@@H](CO)O1 [Didanosine],0 (inactive)
18,CC(c1cc2ccccc2s1)N(O)C(N)=O (stereo not drawn) [zileuton],0 (inactive)
19,COc1ccc2[nH]c(S(=O)Cc3ncc(C)c(OC)c3C)nc2c1 (stereo not drawn) [omeprazole],0 (inactive)

# Tested on: A549-CANX-COX4
# Experiment: as above
# Settings: treatment time: 24 h
# Method in brief: as §1
row,Compound,phenotypically active
1,O=P(O)(O)C(O)(Cc1cccnc1)P(=O)(O)O [risedronate],0 (inactive)
2,O=C(CCc1ccc(O)cc1)c1c(O)cc(O)cc1O[C@@H]1O[C@H](CO)[C@@H](O)[C@H](O)[C@H]1O [Phloridzin],0 (inactive)
3,CC(C)NCCCC1(C(N)=O)c2ccccc2-c2ccccc21 [indecainide],0 (inactive)
4,COc1c2occc2cc2ccc(=O)oc12 [methoxsalen],0 (inactive)
5,CC(=O)N[C@@H](CC(=O)O)C(=O)N[C@@H](CCC(=O)O)C(=O)O [Spaglumic acid],0 (inactive)
6,OCC(CO)N[C@H]1C[C@](O)(CO)[C@@H](O)[C@H](O)[C@H]1O [Voglibose],0 (inactive)
7,CCOc1ccccc1OCCN[C@H](C)Cc1ccc(OC)c(S(N)(=O)=O)c1 [tamsulosin],0 (inactive)
8,O=C1NC(=O)/C(=C\c2cccc(C(F)(F)F)c2)S1,0 (inactive)
9,NS(=O)(=O)c1cc(Cl)c(Cl)c(S(N)(=O)=O)c1 [diclofenamide],0 (inactive)
10,CN1CCN2c3ncccc3Cc3ccccc3C2C1 (stereo not drawn) [Mirtazapine],0 (inactive)
11,O=C1N(c2ccccc2)c2ccccc2C1(Cc1ccncc1)Cc1ccncc1 [linopirdine],0 (inactive)
12,C[C@H]1[C@H](C)CC[C@]2(C(=O)O)CC[C@]3(C)C(=CC[C@@H]4[C@@]5(C)CC[C@H](O)C(C)(C)[C@@H]5CC[C@]43C)[C@H]12 [Ursolic acid],0 (inactive)
13,CCOC(=O)[C@H](CCc1ccccc1)N[C@@H](C)C(=O)N1Cc2ccccc2C[C@H]1C(=O)O [quinapril],0 (inactive)
14,CC1(C)CCC(C)(C)c2cc(C3(c4ccc(C(=O)O)cc4)OCCO3)ccc21,0 (inactive)
15,CCCCCCCCCN1C[C@H](O)[C@@H](O)[C@H](O)[C@H]1CO [N-Nonyldeoxynojirimycin],0 (inactive)
16,CC(=O)O[C@H]1C[C@@H]2CC[C@@H]3[C@H](CC[C@@]4(C)[C@H]3C[C@H]([N+]3(C)CCCCC3)[C@@H]4OC(C)=O)[C@@]2(C)C[C@@H]1N1CCCCC1 [vecuronium],0 (inactive)
17,O=C(O)c1cc(/N=N/c2ccc(O)c(C(=O)O)c2)ccc1O [olsalazine],0 (inactive)
18,CCOC(=O)[C@H](CCc1ccccc1)N[C@H]1CCc2ccccc2N(CC(=O)O)C1=O [benazepril],0 (inactive)
19,O=C(c1ccccc1)c1ccc2n1CCC2C(=O)O (stereo not drawn) [ketorolac],0 (inactive)
20,CN1C(=O)CC[C@H]1c1cccnc1 [(-)-Cotinine],0 (inactive)

row,Compound,phenotypically active
1,CN1C(=O)OC(C)(C)C1=O [trimethadione],0 (inactive)
2,CCC(=C(CC)c1ccc(O)cc1)c1ccc(O)cc1 (stereo in doubt) [diethylstilbestrol],0 (inactive)
3,CCOc1cc(CC(=O)N[C@@H](CC(C)C)c2ccccc2N2CCCCC2)ccc1C(=O)O [repaglinide],0 (inactive)
4,O=C(Cn1ccnc1[N+](=O)[O-])NCc1ccccc1 [benznidazole],0 (inactive)
5,CCCc1nn(C)c2c(=O)[nH]c(-c3cc(S(=O)(=O)N4CCN(C)CC4)ccc3OCC)nc12 [Sildenafil citrate],0 (inactive)
6,CCN(CC)CC(=O)Nc1c(C)cccc1C [lidocaine],0 (inactive)
7,COc1ccc([C@@H]2Sc3ccccc3N(CCN(C)C)C(=O)[C@@H]2OC(C)=O)cc1 [diltiazem],0 (inactive)
8,COc1ccc(CCN(C)CCCN2CCc3cc(OC)c(OC)cc3CC2=O)cc1OC [zatebradine],0 (inactive)
9,CC(C)NCC(O)c1ccc(O)c(O)c1 (stereo not drawn) [Isoproterenol hydrochloride],0 (inactive)
10,O=C(O)c1ccc(O)c2ncccc12,0 (inactive)
11,NCCCC[C@H](N[C@@H](CCc1ccccc1)C(=O)O)C(=O)N1CCC[C@H]1C(=O)O [lisinopril],0 (inactive)
12,C#C[C@]1(O)CC[C@H]2[C@@H]3CCc4cc(OC5CCCC5)ccc4[C@H]3CC[C@@]21C [quinestrol],0 (inactive)
13,O=C(NCc1ccccn1)Nc1nnc(-c2ccco2)o1,0 (inactive)
14,O=C1c2ccccc2C(Cc2ccncc2)(Cc2ccncc2)c2ccccc21,0 (inactive)
15,CCOC(=O)C(C)(C)Oc1ccc(Cl)cc1 [Clofibrate],0 (inactive)
16,CC(C)(Sc1ccc(CCN(CCCCC2CCCCC2)C(=O)NC2CCCCC2)cc1)C(=O)O,0 (inactive)
17,O=c1[nH]cnc2c1ncn2[C@H]1CC[C@@H](CO)O1 [Didanosine],0 (inactive)
18,CC(c1cc2ccccc2s1)N(O)C(N)=O (stereo not drawn) [zileuton],0 (inactive)
19,COc1ccc2[nH]c(S(=O)Cc3ncc(C)c(OC)c3C)nc2c1 (stereo not drawn) [omeprazole],0 (inactive)
